Experimental findings from PubChem BioAssay (NCI) are described below.

Molecules are shown by their SMILES. Compounds without any hit were thinned out: in the full panel of roughly 83,000, 20% have a hit.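 Each cell line was grown in a 96-well plate and treated with one concentration of compound for 48 hours. Values below 10 were considered active.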 A number with no mark means an inactive call. The source made the active and inactive calls.

For the assay, the system named is OVCAR-4 ovarian. Kind of assay: NCI-60 one-dose screen, 48 h (100 = growth as untreated, 0 = no growth, -100 = all killed). Conditions: 10 µM unless noted.
On to `COc1cc2c(cc1O)CC[C@@H]1[C@@H]2CC[C@]2(C)[C@@H](NCCN(C)C)CC[C@@H]12`, for which the growth is -63.3% (active). In the case of `COc1cccc2c1C(=O)c1c(O)c3c(c(O)c1C2=O)C[C@](O)(C(=O)CO)C[C@H]3O[C@@H]1C[C@@H](NC(=O)CCCN(C)C2(c3ccc(F)cc3)CC3CCC2C3)[C@H](O)[C@@H](C)O1` (stereo partly drawn) it was -68.9% (active); in that of `O=c1cc(CSc2nnc(SCc3cc(=O)oc4c3ccc3ccccc34)o2)c2ccc3ccccc3c2o1`, 111%. On to `COc1cc2c(cc1O)CC[C@@H]1[C@@H]2CC[C@]2(C)[C@@H](OCCN(C)C)CC[C@@H]12`, for which the growth is 47%. On to `COc1ccc(-c2nnc(SCC(=O)c3ccc(Cl)cc3)o2)cc1`, for which the growth was 98%.

On to `NC(=NCCCOc1ccc(Cl)cc1)Nc1ccc(C(F)(F)F)cc1`, for which the growth was 34%. The result for `CCCCC[C@H]1C/C=C2/C(=O)C=C[C@@H]2C/C=C\CCCC(=O)O1` reads 14.1%. The result for `CNC(=O)c1cc(Oc2ccc(NC(=O)Nc3ccc(Cl)c(OC(F)(F)F)c3)c(F)c2)ccn1` reads 5.4% (active); that for `COc1ccc2c(c1)C(=O)/C(=C/c1cccnc1)CC2`, 93.4%; that for `COc1cccc(-c2nc(SCC(=O)Nc3ccc(C(=O)/C=C/c4ccc(OC)c(OC)c4)cc3)[nH]c(=O)c2C#N)c1`, 80.8%. The result for `CCCn1c(=O)[nH]c(N)c([C@H]2c3ccccc3Oc3[nH]c(=O)n(CCC)c(=O)c32)c1=O` reads 64.6%; that for `C=C1C(=O)O[C@H]2[C@H]1CC/C(COC(=O)NCc1ccc(OC)c(OC)c1)=C\CC[C@@]1(C)O[C@@H]21`, 42.3%; that for `N#CN1CC[C@H](C(=O)Nc2cc3cc(C(N)=O)ccc3cn2)C1`, 4.32% (active). For `O=C1c2c(O)cc(O)cc2-c2c(-c3ccc(O)cc3)oc3cc(O)cc1c23`, the growth was 61.5%.

As to `O=C1/C(=C/c2ccccc2O)N=C2SCCCN12`, the growth was 82.9%. As for `COc1ccc(CN2c3ccccc3Sc3ccccc32)c(C(F)(F)F)c1`, the growth is 44.2%. In the case of `COc1ccc(-c2nc(SCC(=O)Nc3ccc(C(=O)/C=C/c4ccc(Cl)cc4)cc3)[nH]c(=O)c2C#N)cc1` it was 99.8%; in that of `COc1ccc2c(c1)CC/C(=C\c1cncc(Br)c1)C2=O`, 86.5%.

Take `COc1ccc2c(c1)C(=O)/C(=C/c1ccccn1)CC2`: the growth is 83.8%.

Turning to `Cc1nc(Nc2ccc(F)c(Cl)c2)sc1C(=O)O`, the growth is 21.7%. The result for `CCOC(=O)c1sc(Nc2ccc(Cl)cc2)nc1C` reads 18.2%; that for `CC(=O)c1cc(C(=O)c2ccc3c(c2)Sc2ccccc2N3)n2ccccc12`, 40.9%. In the case of `CC(=O)O[C@H]1C(=O)[C@@]2(C)[C@H]([C@H](OC(=O)c3ccccc3)[C@]3(O)C[C@H](OC(=O)[C@H](OC(=O)CCC(=O)OC4CCC(S/N=C(N)/N=C(\N)N(C)C)CC4)[C@@H](NC(=O)c4ccccc4)c4ccccc4)C(C)=C1C3(C)C)[C@]1(OC(C)=O)CO[C@@H]1C[C@@H]2O` (stereo partly drawn) it was 40.3%; in that of `CC(=O)OC[C@H]1O[C@H](OC(C)=O)[C@H](NC(=O)/C=C/CCl)[C@@H](OC(C)=O)[C@@H]1OC(C)=O`, 68.2%. Consider `COc1cc(-c2nc(C(=O)NCC(=O)NO)nn2-c2ccc(Cl)cc2)cc(OC)c1OC`, for which the growth was 105%. As for `C=C1C(=O)O[C@H]2[C@H]1CC/C(COC(=O)NCCc1ccc(OC)c(OC)c1)=C\CC[C@@]1(C)O[C@@H]21`, the growth was 49.9%.

In the case of `CC/C=C\C[C@H](O)C/C=C1/C(=O)C=C[C@@]1(C)C/C=C\CCCC(=O)OC`, the growth was 101%. `Cc1ccc2oc(=O)cc(C3c4ccc([nH]4)C(c4cc(=O)oc5ccc(C)cc45)c4ccc([nH]4)C(c4cc(=O)oc5ccc(C)cc45)c4ccc([nH]4)C(c4cc(=O)oc5ccc(C)cc45)c4ccc3[nH]4)c2c1` (stereo not drawn): the growth is -6.02% (active). In the case of `COc1cccc2c1C(=O)c1c(O)c3c(c(O)c1C2=O)C[C@](O)(C(=O)CO)C[C@H]3O[C@@H]1C[C@@H](NC(=O)CCCCCN(C)C2(c3ccc(F)cc3)CC3CCC2C3)[C@H](O)[C@@H](C)O1` (stereo partly drawn) it was 0.206% (active); in that of `NC(=NCCCC1(c2ccccc2)CCCC1)Nc1ccc(Cl)cc1`, 41.3%; in that of `CCC#CC[C@H](O)C/C=C1/C(=O)C=C[C@@H]1C/C=C\CCCC(=O)OC`, 29.1%. `O=c1oc2c(C(F)(F)F)cccc2cc1-c1csc(Nc2ccc(OCCF)cc2)n1`: the growth was 40.4%. The result for `CNC(=O)c1cc(Oc2ccc(NC(=O)Nc3ccc(Cl)c(SC)c3)c(F)c2)ccn1` reads 16.3%; that for `c1ccc2[nH]c(-c3ccc(Nc4nc(N5CCCC5)nc5[nH]ncc45)cc3)nc2c1`, 10.7%; that for `CC/C=C\C/C=C\C[C@H]1C/C=C2/C(=O)C=C[C@@H]2C/C=C\CCC(=O)O1`, 26.7%. Turning to `COc1ccc(CN2c3ccccc3Sc3ccccc32)cc1O`, the growth is 45.7%. In the case of `CCOc1ccc(-n2nc(C(=O)Nc3cc(OC)c(OC)c(OC)c3)nc2-c2cc(OC)c(OC)c(OC)c2)cc1` it was 68.1%; in that of `CC/C=C\C[C@H]1C/C=C2/C(=O)C=C[C@H]2C/C=C\CCCC(=O)O1`, 29.5%.
